High-throughput results: PubChem, National Center for Advancing Translational Sciences (NCATS)
ELG1 repair inh: ELG1-dependent DNA repair inhibition; Potency, µM (highest dose often 46.1 µM), usual class: inhibitors; 330,000 compounds, 2.3% hits; AID 504467; HEK293T ELG1-luciferase reporter, luminescence, 16 h; DNA damage induced by 5-fluorouridine; further: nearly all actives have a fitted effect of over 55% in size
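Luminescence from the luciferase reporter, measured 30 min after ONE-Glo reagent at room temperature, was the read-out. Beforehand, 2,000 cells per well were exposed for 16 hr at 37 °C to 5-fluorouridine together with compound or vehicle.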
BRCA1 expr act: BRCA1 expression activation | MCF7-BRCA1-FFLuc reporter, luminescence, 48 h; response scale: scaled: vehicle 0%, 10 µM genistein 100% | Potency, µM (highest dose often 46.1 µM), actives largely listed as activators | 380,000 compounds, 1.1% hits; further: nearly all actives have a fitted effect of over 80% in size
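MCF7-BRCA1-FFLuc cells, 2000/well in phenol-red-free MEM, attached 2 h then treated 48 h at 37 C. Luciferase luminescence read 15 min after reagent; normalized to genistein maximum activation (10microM) and DMSO, concentration-response fitted.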
Nrf2 ARE act: Nrf2 pathway activation | AREc32 ARE-luciferase reporter (MCF7-derived line), luminescence, 24 h | Potency, µM (top dose mostly 46.1 µM), usual class: activators | 410,000 compounds, 0.31% hits | AID 624171; further: nearly all actives have a fitted effect of over 65% in size
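ARE activation measured as luciferase luminescence (Steady-Glo, 30 min RT) in AREc32_Fluc cells after 24 hr compound exposure at 37 deg C, 5% CO2; cells seeded overnight at 1000/well in OPTI-MEM, 5% FBS.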
IL-2 act: activators of IL-2; IL-2 activation reporter assay, cell-based qHTS; stimulated with anti-CD3/CD4/CD28 beads; in transgenic mouse T cells; activation, % (series mostly up to about 46 µM); 360,000 compounds, 0.065% hits; in the data active means activation above about 50%; inconclusive means mostly about 30% to 49%
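Using fluorescent plate cytometry, EGFP and DsRed are detected in transgenic mouse T cells stimulated 18 h at 37 degrees C with antibody-coated beads after 60 min compound pretreatment.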
Of the large screens only hits and unclear results are named; the others gave an inactive call. Shown are actives, neighbours in structure and some others; about 3.1% of the full set was active somewhere. Unless noted, the call rests on the fitted dose curve; in most records, active means well fitted curve in the direction sought with a large enough effect; inconclusive means small, poorly fitted or top-dose-only effect, or another doubt; inactive means no such curve, though single readings can be large; an effect the other way counts as inactive or inconclusive.

CCCC(=O)Nc1ccc2c(c1)C(=O)N(C)C[C@@H](OC)[C@H](C)CN(Cc1ccc(-c3ccccn3)cc1)[C@@H](C)CO2	none (no result: ELG1 repair inh, BRCA1 expr act, Nrf2 ARE act)
COc1ccc(N2CCN(C(=O)CN(c3ccccc3)S(=O)(=O)c3ccc(OC)cc3)CC2)cc1	ELG1 repair inh inconclusive
CCC(C)NC(=O)c1c(N)n(/N=C/c2cccnc2)c2nc3ccccc3nc12 (centres undefined)	ELG1 repair inh 12µM
CSCCC(C(=O)NCc1ccccc1)n1c(C2CCN(C(C)=O)CC2)nc2ccccc21 (centres undefined)	none (no result: ELG1 repair inh, BRCA1 expr act, Nrf2 ARE act)
Cc1ccccc1NC(=O)CSc1cn(CC(=O)N2CCCCCC2)c2ccccc12	none (no result: ELG1 repair inh, BRCA1 expr act, IL-2 act)
C/C(=N/NC(=O)c1ccc(Br)o1)c1ccncc1	ELG1 repair inh inconclusive
Cc1ccc(NC(=O)CCC(=O)c2cccs2)c(O)c1	ELG1 repair inh inconclusive, BRCA1 expr act 11µM
O=C(NCCc1ccccc1)c1ccc2c(c1)CCN2S(=O)(=O)c1ccccc1	none (no result: ELG1 repair inh, BRCA1 expr act, IL-2 act)
COc1ccc(OC)c(NC(=O)CN2CCC(NC(=O)c3ccccc3C)CC2)c1	ELG1 repair inh inconclusive
CCOC(=O)c1c(NC(=O)N/N=C/c2ccc(O)c(OC)c2)sc(C(C)=O)c1C	ELG1 repair inh 4.61µM (no result: BRCA1 expr act, Nrf2 ARE act, IL-2 act)
CN(c1ccc(C(=O)Nc2ccc(F)cc2F)cc1)S(=O)(=O)c1ccccc1	ELG1 repair inh 15µM
Cc1csc(NC(=O)c2ccc(S(=O)(=O)N(C)c3ccccc3)cc2)n1	ELG1 repair inh 23µM
CCOc1ccc(CCNC(=O)COC(=O)c2cc([N+](=O)[O-])ccc2N2CCOCC2)cc1OCC	ELG1 repair inh 18.3µM
Cc1ccc(C)c(C(=O)Cn2ncc(Cl)c(Cl)c2=O)c1	ELG1 repair inh inconclusive, Nrf2 ARE act inconclusive
COc1ccc(Nc2ccncc2[N+](=O)[O-])cc1	ELG1 repair inh 5.8µM
CCOc1ccc2nc(NC(=O)CSc3nc4c(c(=O)n(C)c(=O)n4C)n3C(C)C)sc2c1	ELG1 repair inh 9.2µM
Cc1nc(CC(=O)Nc2ccc(C(N)=O)cc2)cs1	none (no result: ELG1 repair inh, BRCA1 expr act, IL-2 act)
COc1ccc(/C=C2\Sc3ccc(C(=O)NC4CC4)cc3N(C)C2=O)cc1OC	ELG1 repair inh 12µM
COc1ccc(/C=N/N=C2/NC(=O)C(CC(=O)O)S2)cc1OCc1ccc(Cl)cc1 (centres undefined)	none
C=CCC[C@H](Cc1ccc(F)cc1)C(=O)OC[C@@H](Cc1c[nH]c2ccccc12)NC(=O)[C@@H](CC=C)CC(=O)N(CCO)Cc1ccccc1	ELG1 repair inh 25.9µM
CC(C)(C)/C(O)=C/c1nc2cc(Cl)ccc2oc1=O	ELG1 repair inh inconclusive, Nrf2 ARE act 10µM
COc1ccc(C(=O)/C=C/c2ccc(N3CCCCC3)c([N+](=O)[O-])c2)cc1	none
COCC(C)NC(=O)c1ccc2nc(-c3ccccc3)c(-c3ccccc3)nc2c1 (centres undefined)	ELG1 repair inh inconclusive
OC(c1ccccc1)(c1nc(-c2ccc3c(c2)OCO3)cs1)C(F)(F)F (centres undefined)	none (no result: ELG1 repair inh)
c1ccc(Oc2cc(-c3ccccc3)nc(-c3ccccc3)n2)cc1	ELG1 repair inh inconclusive
Cc1ccc2c(c1)C(c1ccccc1)N(C(=O)c1cccc([N+](=O)[O-])c1)CC(=O)N2 (centres undefined)	ELG1 repair inh 13µM
COc1ccc(NC(=O)Cc2ccc(C)c(C)c2)cc1S(=O)(=O)N1CCCCC1	ELG1 repair inh 26µM
COc1ccc(Cn2c(CO)cnc2SCc2ccc(C)cc2)cc1	none (no result: ELG1 repair inh, BRCA1 expr act, IL-2 act)
OCc1ccc2c(c1)c(-c1ccc3c(c1)OCCO3)c(-c1ccccc1)n2-c1ccccc1	ELG1 repair inh 16.4µM
C=CCNC(=O)c1oc2ccc(S(=O)(=O)N3CCC4(CC3)OCCO4)cc2c1C	ELG1 repair inh inconclusive
CCOC(=O)c1nc(Nc2ccc(N3CCC(C)CC3)cc2)c2ccccc2n1	ELG1 repair inh 5.8µM
O=C(c1ccc(CS(=O)Cc2ccccc2Cl)o1)N1CCN(c2ccccn2)CC1 (centres undefined)	ELG1 repair inh 20.6µM
CCOC(=O)C1CCN(S(=O)(=O)c2cccc(-c3cn4cccnc4n3)c2)CC1	ELG1 repair inh 13µM
CCN(C(=O)Cc1ccccc1OC)c1nnc(-c2ccncc2)s1	ELG1 repair inh inconclusive
COc1ccc(NC(=O)N(Cc2cccs2)Cc2cc3cc4c(cc3[nH]c2=O)OCO4)cc1	ELG1 repair inh 20.6µM (no result: BRCA1 expr act, Nrf2 ARE act, IL-2 act)
O=[N+]([O-])c1ccc(N/N=C/c2cccs2)nc1	BRCA1 expr act 3.98µM, Nrf2 ARE act inconclusive (no result: ELG1 repair inh)
